Hits are enriched below; roughly 8.7% of the tested compounds scored in any of these assays.
JMJD2A Tudor inh = qHTS Assay for Inhibitors of JMJD2A-Tudor Domain. AID 504339, 2011. 4.4% of 390,000 active. AlphaScreen JMJD2A-Tudor / H3K4me3 peptide binding. Potency, µM (series often up to 114 µM), without a hit: top-dose activity change, negative = inhibition, actives largely listed as inhibitors; note: % is set by controls: 0 for no effect and ±100 for the full control effect; nearly all actives have a fitted effect of over 50% in size
Target sequence (O75164 whole entry, looked up, the tested form may be a part): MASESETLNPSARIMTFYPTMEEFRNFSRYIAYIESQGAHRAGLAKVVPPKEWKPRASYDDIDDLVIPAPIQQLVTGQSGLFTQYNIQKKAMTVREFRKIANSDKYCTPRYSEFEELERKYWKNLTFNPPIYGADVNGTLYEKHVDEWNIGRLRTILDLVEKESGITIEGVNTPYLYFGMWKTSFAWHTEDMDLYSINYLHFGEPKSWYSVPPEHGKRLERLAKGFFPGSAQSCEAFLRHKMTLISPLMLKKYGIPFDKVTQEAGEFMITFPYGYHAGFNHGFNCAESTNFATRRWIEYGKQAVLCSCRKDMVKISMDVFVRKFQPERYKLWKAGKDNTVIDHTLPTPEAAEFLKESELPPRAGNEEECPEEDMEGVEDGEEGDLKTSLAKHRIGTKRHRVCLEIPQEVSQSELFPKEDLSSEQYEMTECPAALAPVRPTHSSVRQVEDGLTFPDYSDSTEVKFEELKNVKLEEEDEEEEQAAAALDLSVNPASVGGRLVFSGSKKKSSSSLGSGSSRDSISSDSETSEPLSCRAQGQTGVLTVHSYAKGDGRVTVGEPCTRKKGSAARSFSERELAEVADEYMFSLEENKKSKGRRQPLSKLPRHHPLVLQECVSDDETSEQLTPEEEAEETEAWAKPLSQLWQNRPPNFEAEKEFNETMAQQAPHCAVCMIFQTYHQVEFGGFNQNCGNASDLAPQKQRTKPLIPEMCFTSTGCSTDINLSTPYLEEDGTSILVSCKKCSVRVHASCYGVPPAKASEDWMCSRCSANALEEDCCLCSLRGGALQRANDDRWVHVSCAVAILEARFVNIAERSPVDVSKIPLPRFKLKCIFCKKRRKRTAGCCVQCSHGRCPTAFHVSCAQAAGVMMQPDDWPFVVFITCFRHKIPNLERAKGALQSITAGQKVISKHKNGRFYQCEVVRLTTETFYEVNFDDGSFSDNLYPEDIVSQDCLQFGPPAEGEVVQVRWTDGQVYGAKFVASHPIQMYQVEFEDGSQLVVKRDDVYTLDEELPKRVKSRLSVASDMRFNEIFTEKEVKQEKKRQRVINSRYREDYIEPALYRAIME
12-LOX inh = Primary qHTS assay for inhibitors of human arachidonate 12S-lipoxygenase (ALOX12): Round 2. Polyunsaturated fatty acid lipoxygenase ALOX12 (Homo sapiens), P18054. purified 12hLO, xylenol orange hydroperoxide absorbance. Potency, µM (doses to about 108 µM), inactives show at the top dose activity change, negative = inhibition, actives largely listed as inhibitors. 1.1% of 580,000 active. AID 1671190, 2021; note: % is set by controls: 0 for no effect and ±100 for the full control effect
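Purified human 12hLO at 150 nM in 25 mM Hepes, 0.01% Triton X-100, pH 7.0, preincubated 15 min at room temperature with compound. Reaction started with 40 uM arachidonic acid, 30 min at room temperature. Hydroperoxide measured by Fe-xylenol orange, 573/405 nm absorbance ratio.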
BAZ2B block = qHTS Assay for Inhibitors of BAZ2B; Bromodomain adjacent to zinc finger domain protein 2B (Homo sapiens), Q9UIF8; AlphaScreen BAZ2B-H3K14Ac peptide displacement; Potency, µM (doses to about 114 µM), for the others: at the top dose activity change, negative = inhibition, hits mostly inhibitors; 4.4% of 360,000 active; AID 504333, 2011; note: % is set by controls: 0 for no effect and ±100 for the full control effect; nearly all actives have a fitted effect of over 60% in size
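Protein-peptide AlphaScreen: BAZ2B 50 nM, b-H3K14Ac 50 nM, 1x PBS pH 7.4 + 0.01% Tween-20. Preincubation 30 min RT; cpd 30 min RT (top 110 uM); beads 20 min RT, light-protected.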
HP1b binding inh = HTS for Inhibitors of HP1-beta Chromodomain Interactions with Methylated Histone Tails | Chromobox protein homolog 1 (Homo sapiens), P83916 | AlphaScreen HP1-beta / biotin-H3K9me3 peptide binding | Potency, µM (top dose mostly 114 µM), without a hit: at the top dose activity change, negative = inhibition, most hits filed as inhibitors | 0.56% of 390,000 active; note: nearly all actives have a fitted effect of over 70% in size
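Compound inhibition of the preformed complex between 50 nM HP1-beta and 50 nM biotinylated H3K9me3 peptide was read by AlphaScreen. Buffer was PBS pH 7.4 with 0.01% Tween-20. Incubations ran 30 min at room temperature, with 10 ug/mL donor/acceptor beads.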
G9a block = qHTS Assay for Inhibitors of Histone Lysine Methyltransferase G9a; Histone-lysine N-methyltransferase EHMT2 (Homo sapiens), Q96KQ7; Potency, µM (top dose mostly 102 µM), inactives show top-dose activity, negative = inhibition, most hits filed as inhibitors; 8.8% of 350,000 active; G9a H3K9 monomethylation, AlphaScreen, 2 h; AID 504332, 2011; note: % is set by controls: 0 for no effect and ±100 for the full control effect; nearly all actives have a fitted effect of over 75% in size
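Step 1: enzyme (final 20 nM) with compound, 15 min RT. Step 2: substrate peptide 500 nM and SAM 20 uM, 2 h RT. Step 3: anti-H3K9me1 antibody and AlphaScreen beads, 10 min, then plate read.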
Sfp inh = qHTS Assay for Inhibitors of Bacillus subtilis Sfp phosphopantetheinyl transferase (PPTase); Potency, µM, inactives show largest response in the series, negative = inhibition, actives largely listed as inhibitors; 3.5% of 310,000 active; Biochemical Sfp PPTase activity, qHTS;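 note: the enzyme is Sfp with the accession as filed and its product quenches rhodamine fluorescence; 0% = enzyme reaction without inhibitor and -100% = no enzyme wells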
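Buffer: 50 mM Hepes-Na pH 7.6, 10 mM MgCl2, 0.01% Nonidet P-40, 0.01% BSA. Enzyme 15 nM, pre-exposed to compound 15 min; substrates then added and fluorescence change tracked over 30 min.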
Active calls of the source: *; ? = inconclusive; . = no result given; [ ] = remark or other dose. Calls come from the whole dose curve; as a rule, active = well fitted curve in the direction sought with a large enough effect; inconclusive = small, poorly fitted or top-dose-only effect, or another doubt; inactive = no such curve, though single readings can be large; an effect the other way counts as inactive or inconclusive. Potency is the fitted concentration of half-maximal effect.

SMILES | JMJD2A Tudor inh | 12-LOX inh | BAZ2B block | HP1b binding inh | G9a block | Sfp inh
COc1ccc(-c2nc3n(c(=O)c2C#N)CCS3)cc1 | 4.1% | -6.5% | 19.2% | 13.2% | -32.7% | 1.7%
O=C(CCN1C(=O)C2CC=C(Cl)CC2C1=O)NCc1ccco1 (centres undefined) | -26.0% | ? | 1.8% | 32.4% | -8.7%[59 µM] | -25.1%
CC(=O)/C(=N/Nc1ccccc1[N+](=O)[O-])N1CCCc2ccccc21 | 11.2µM* | ? | 5.62µM* | 7.94µM* | 5.01µM* | -22.7%
CCOc1ccc2[nH]c(=O)c(C(c3nnnn3Cc3ccco3)N3CCCC(C)C3)cc2c1 (centres undefined) | -32.8% | ? | ? | -1.5% | ? | 12.6µM*
Cn1cnnc1-c1nn(C)c2c1CN(C(=O)c1n[nH]c3ccccc13)CC2 | . | 3.5% | . | . | . | .
COc1cccc(CC(=O)NCC2Cn3cccc3C(=O)N2C)c1 (centres undefined) | . | 4.8% | . | . | . | .
Cc1cc(=O)n2nc(-c3ccccc3)sc2n1 | -27.0% | 0.0% | 5.9% | 12.1% | 5.7%[12.7 µM] | -10.6%
CCn1c(SCc2ccc(C(=O)OC)o2)nc2sc3c(c2c1=O)CCCC3 | -22.1% | 6.0% | -4.6% | 26.4% | 12.1%[2.33 µM] | 35.5µM*
COc1ccc2[nH]c(=O)c(CN(Cc3ccco3)C(c3nnnn3Cc3ccccc3)C(C)C)cc2c1 (centres undefined) | -12.7% | -11.1% | ? | 21.3% | -14.2% | -7.0%
Cc1oc(-c2cccs2)nc1C(=O)NCC(C)N1CCOCC1 (centres undefined) | . | -0.2% | . | . | . | .
O=C(O)c1cccc(S(=O)(=O)Nc2ccc(-c3ccccc3)cc2)c1 | -19.9% | ? | . | 14.0% | . | .
NC(c1ccccc1)c1ccncc1 (centres undefined) | 3.7% | ? | ? | 29.1% | 44.7µM* | -1.9%
O=C(NCCc1ccccc1)c1ccc(-c2ccccc2C(F)(F)F)o1 | 24.6% | ? | -3.5% | 37.0% | 50.1µM* | -29.8%
CC(=O)Nc1ccc(-c2nc(C)c(C(C)=O)n2O)cc1 | ? | -15.0% | -25.7% | 18.3% | ? | -9.4%
Cc1noc(C)c1S(=O)(=O)NCc1cccnc1N(C)Cc1ccccc1 | . | 43.0% | . | . | . | .
COCCn1nnnc1C(c1ccccc1OC)N1CCN(C(=O)c2ccco2)CC1 (centres undefined) | ? | ? | -25.7% | 52.1% | 50.1µM* | 2.3%
CN(C)CCCN=Cc1c(-c2ccccc2)[nH]n(-c2nc3ccccc3s2)c1=O | -21.1% | ? | ? | 6.7% | . | 50.1µM*
Cc1ccc(S(=O)(=O)N2CC(O)C[C@H]2C(=O)OCC(=O)Nc2ccc(N3CCCCC3)cc2)cc1C (some centres undefined) | 44.7µM* | -29.1% | 39.8µM* | ? | 6.31µM* | .
O=C(CN1CCN(c2nc(-c3ccc(F)cc3)cs2)CC1)NCc1ccc2c(c1)OCO2 | ? | -13.0% | ? | -22.0% | 39.8µM* | -28.8%
Cc1ccc(C([O-])=C(C(=S)NCc2ccccc2)[n+]2cccc(CO)c2)cc1[N+](=O)[O-] | ? | -14.1% | . | -16.5% | . | .
O=C(N/N=C/c1cc([N+](=O)[O-])ccc1O)c1cccc(N2CCCC2=O)c1 | 31.6µM* | ? | 20µM* | 47.9% | 23.2% | 11.2%
NC(=O)C1CCN(c2nc(-c3ccccc3C(F)(F)F)cs2)CC1 | 79.4µM* | -25.3% | -36.6% | 10.7% | -9.7%[12.7 µM] | .
COc1ccc(C2C(C#N)=C(SCC(=O)Nc3ccc(C)cc3)NC3=C2C(=O)CC(C)(C)C3)cc1 (centres undefined) | -5.5%[57.1 µM] | 31.2% | -7.2% | 34.7% | ? | ?
c1ccc(-n2ncc3c(NCc4ccco4)ncnc32)cc1 | -0.3% | ? | ? | 8.5% | ? | 7.5%
O=c1cc(CSc2nnc(-c3cccs3)n2Cc2ccccc2)nc2sc3ccccc3n12 | -35.3% | -9.7% | 44.7µM* | 22.0% | ? | -13.2%
SMILES | JMJD2A Tudor inh | 12-LOX inh | BAZ2B block | HP1b binding inh | G9a block | Sfp inh
O=C(Cn1cnc2ccccc2c1=O)Nc1nc2ccccc2s1 | -7.6% | 4.0% | 6.2% | 12.0% | 44.7µM* | -12.1%
Cc1nc2ncccn2c1C(=O)N1C[C@H]2C(=O)NC[C@@]2(C(=O)O)C1 | . | 2.8% | . | . | . | .
CCN1CCN(C(=S)c2ccc(Br)cc2)CC1 | -28.5% | -17.2% | -13.1% | ? | 10.5%[0.501 µM] | 14.1µM*
CCOc1ccc(CN2CCN(C(=O)c3cccc4ccccc34)CC2)cc1 | 25.1µM* | ? | 44.7µM* | ? | 14.1µM* | -23.5%
Cc1oc(-c2ccc(F)cc2)cc1-c1nn2c(-c3ccoc3C)nnc2s1 | 89.1µM* | -34.8% | 35.5µM* | ? | ? | 39.8µM*
CCN1C(=O)/C(=C/c2nc3ccccc3c(=O)n2-c2ccc(C)cc2)c2ccccc21 | -19.2% | 1.2% | -31.5% | -8.5% | 10.4%[59 µM] | -7.5%
O=C(N/N=C/C=C/c1ccco1)/C(=C/c1ccccc1)NC(=O)c1ccccc1 | 79.4µM* | ? | -4.3% | -21.4% | 28.2µM* | 44.7µM*
C=CCc1cc(C)ccc1OCCOCCn1ccnc1 | 3.16µM* | -17.6% | 31.6µM* | 28.2µM* | 10µM* | -18.1%
O=C1CSC(c2ccncc2)N1Cc1ccco1 (centres undefined) | -17.3% | -19.0% | -7.7% | 13.5% | -33.6%[59 µM] | 56.2µM*
CCOc1ccccc1C(=O)Nc1ccccc1C(N)=O | -11.5% | -19.0% | 13.4% | 17.5% | -30.9%[12.7 µM] | -0.7%
NS(=O)(=O)c1ccc(NNC(=O)c2cccs2)cc1 | 7.1% | -1.4% | -2.9% | 47.1% | 10µM* | ?
COC(=O)c1ccc(CNC(=O)c2ccc(C#N)cc2)cc1 | . | 2.2% | . | . | . | .
COc1cc(/C=C2/SC(=S)N(Cc3ccccc3)C2=O)ccc1OS(C)(=O)=O | ? | -29.2% | ? | -26.4% | 12.6µM* | 4.0%
COc1ccccc1N1CCN(C(=O)c2ccc(C(C)(C)C)cc2)CC1 | 3.16µM* | 0.0% | -3.8% | -25.1% | 12.0%[59 µM] | -7.3%
O=C(Nc1ccccc1Oc1ccccc1)c1ccoc1 | . | 3.5% | . | . | . | .
COC(=O)c1ccc(-c2nn(C)c(=O)c3ccccc23)cc1 | -19.3% | -21.2% | 9.2% | -1.3% | -8.6%[59 µM] | 20.3%

High-throughput results as filed in PubChem.
